Test results from PubChem BioAssay (Tox21).
Inconclusive results are not listed. Activity calls are given as the source filed them. Unless noted, calls follow the shape of the full dose curve.

Columns and labels:
[1] = Nuclear factor erythroid 2-related factor 2/antioxidant responsive element (Nrf2/ARE) small molecule agonists: qHTS cell viability counter screen in human keratinocytes (AID 1919968; active = well fitted curve in the direction sought with a large enough effect in the repeat runs; an effect the other way counts as inactive or inconclusive; also: nearly all actives have a fitted effect of over 55% in size; also: potency is read from the fitted curve at half-maximal effect)
Outline: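 HaCaT ARE reporter line, 1,500 cells/well; 5 h settle, 37 C/5% CO2; cpd in DMSO pinned; 23 h exposure; CellTiter-Fluor, 1 h; fluorescence.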

[2] = Nuclear factor erythroid 2-related factor 2/antioxidant responsive element (Nrf2/ARE) small molecule agonists: luciferase reporter gene qHTS assay in human keratinocytes (AID 1919969); also: nearly all actives have a fitted effect of over 35% in size; also: potency is read from the fitted curve at half-maximal effect
[3] = target: Gonadotropin-releasing hormone receptor (Homo sapiens) (UniProt P30968); test: Human gonadotropin-releasing hormone receptor (GnRHR) small molecule agonists, calcium flux assay in GnRHR-HEK293 cells (AID 1920063); also: nearly all actives have a fitted effect of over 35% in size; also: potency is read from the fitted curve at half-maximal effect
Outline: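 GnRHR-HEK293, 1500 cells/well, 18 h 37 C/5% CO2; Ca dye 1 h 37 C; cpd pinned (DMSO), agonist mode; kinetic FL 480/540, 3 min, 1 s reads; 15 conc, n=3.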

[4] = target: KiSS-1 receptor (Homo sapiens) (UniProt Q969F8); test: Human kisspeptin (KISS1R) small molecule agonists, calcium flux assay in KISS1R-HEK293 cells (AID 1920064; active = well fitted curve in the direction sought with a large enough effect in the repeat runs; an effect the other way counts as inactive or inconclusive; also: potency is read from the fitted curve at half-maximal effect)
Outline: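 Stable human KISS1R HEK293 line; 18 h plating, 37 C/5% CO2; calcium dye 1 h 37 C; compound pin transfer; kinetic fluorescence Ex/Em 480/540, 3 min.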

[5] = G protein-coupled receptor (GPCR) small molecule agonists, calcium flux assay: HEK293 wild type cell line counter screen (AID 1920065); also: potency is read from the fitted curve at half-maximal effect
Outline: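 Kinetic fluorescence at Ex/Em 480/540, recorded every second over 3 min, served as the read-out after compound addition. Each compound was tested at 15 concentrations in triplicate on cells pre-loaded with calcium dye for 1 h.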

[6] = p53 small molecule agonists, cell-based qHTS assay with human liver microsomes (AID 1963577);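 also: p53 response element beta-lactamase reporter cells with liver microsomes plus NADPH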
Outline: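 In this qHTS, p53 response-element beta-lactamase cells receive test compound together with a microsome/NADPH activating system (0.5 mg/mL final each) and are incubated 16 h at 37 C before LiveBLAzer fluorescence detection.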

[7] = p53 small molecule agonists, cell-based qHTS assay with rat liver microsomes (AID 1963578)
Outline: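 Agonist mode in p53RE-bla reporter cells, with compounds co-incubated 16 h at 37 C alongside 0.5 mg/mL rat liver microsomes and 0.5 mg/mL NADPH (final), followed by a 2 h LiveBLAzer detection step.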

[8] = p53 small molecule agonists, cell-based qHTS assay with human liver microsomes: qHTS cell viability counter screen (AID 1963579); also: nearly all actives have a fitted effect of over 45% in size; also: potency is read from the fitted curve at half-maximal effect
Outline: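 Metabolically activated exposure: compounds, human liver microsomes and NADPH (0.5 mg/mL final apiece) were added to p53RE-bla cells seeded 5 h earlier, left 16 h at 37 C, and then assessed for viability by CellTiter-Glo luminescence.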

[9] = p53 small molecule agonists, cell-based qHTS assay with rat liver microsomes: qHTS cell viability counter screen (AID 1963580); also: nearly all actives have a fitted effect of over 45% in size; also: potency is read from the fitted curve at half-maximal effect
Outline: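 In HCT-116 cells carrying a p53 response element-bla reporter, compounds were metabolically activated in situ by rat liver microsomes with NADPH over 16 h. Cell ATP content then served as the cytotoxicity measure.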

[10] = p53 small molecule agonists, cell-based qHTS assay: qHTS cell viability counter screen (AID 1963581); also: nearly all actives have a fitted effect of over 45% in size; also: potency is read from the fitted curve at half-maximal effect
Outline: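 HCT-116 p53RE-bla cells, 4,000/well, plated 5 h before compound pin transfer; 16 h at 37 C; bla substrate 2 h RT; then CellTiter-Glo, 30 min RT, luminescence.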

[11] = p53 small molecule agonists, cell-based qHTS assay (AID 1963582; active = well fitted activation curve with a large enough effect in the signal ratio in the repeat runs, not every such curve was filed as active; the % refers to the signal ratio)
Outline: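 Reporter line: p53RE-bla. Pre-incubation 5 h, 37 C, 5% CO2; compound (DMSO, pin tool) 16 h, 37 C; B/G FRET substrate 2 h RT; fluorescence intensity read.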

[12] = target: 5-hydroxytryptamine receptor 2A (Homo sapiens) (UniProt P28223); test: 5-hydroxytryptamine receptor 2A (HTR2A) small molecule agonists, cell-based qHTS assay (AID 1963587); also: nearly all actives have a fitted effect of over 30% in size; also: potency is read from the fitted curve at half-maximal effect
Outline: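 HTR2A-CHO cells, plated 18 h at 37 C/5% CO2, dye-loaded 1 h at 37 C; compounds in DMSO added by pin tool (agonist mode). Intracellular calcium flux read as kinetic fluorescence on FDSS over 2 min at 1 s intervals.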

[13] = target: Muscarinic acetylcholine receptor M1 (Homo sapiens) (UniProt P11229); test: Cholinergic receptor muscarinic 1 (CHRM1) small molecule antagonists, cell-based qHTS assay (AID 1963588); also: nearly all actives have a fitted effect of over 40% in size; also: potency is read from the fitted curve at half-maximal effect
Outline: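 CHRM1-CHO calcium-flux assay, antagonist mode. Cells were seeded 18 h, dye-loaded 1 h at 37 C and given compound for 5 min at RT, then acetylcholine was added at 50nM. FDSS fluorescence was read 3 min; 15 concentrations, three runs.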

[14] = target: Muscarinic acetylcholine receptor M1 (Homo sapiens) (UniProt P11229); test: Cholinergic receptor muscarinic 1 (CHRM1) small molecule agonists, cell-based qHTS assay (AID 1963589); also: nearly all actives have a fitted effect of over 35% in size
Outline: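 Human M1 in stable CHO line; 18 h plating, 1 h dye load 37 C; cpd added (agonist mode); Ca2+ fluorescence kinetic read, 1 s intervals; 15 conc, 3 runs.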

[15] = target: Beta-2 adrenergic receptor (Homo sapiens) (UniProt P07550); test: Adrenergic beta2 receptor (ADRB2) small molecule antagonists, cell-based qHTS assay (AID 1963592); also: nearly all actives have a fitted effect of over 50% in size; also: potency is read from the fitted curve at half-maximal effect
Outline: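 Cells (CHO, stable ADRB2 overexpression) incubated 18-20hr at 37C; compounds added from DMSO; agonist mix (1nM isoproterenol, 100uM IBMX, 25uM Ro-20-1724) added; 0.5hr RT; d2-cAMP and anti-cAMP-cryptate added; 1hr RT; 665/615 nm read.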

[16] = target: D(2) dopamine receptor (Homo sapiens) (UniProt P14416); test: Dopamine D2 receptor (DRD2) small molecule agonists, cell-based qHTS assay (AID 1963594); also: nearly all actives have a fitted effect of over 35% in size; also: potency is read from the fitted curve at half-maximal effect
Outline: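 HEK293 cells stably expressing DRD2 were cultured 24 h at 37 C, then given Ro20-1724 (0.1 mM final) and compounds for 10 min at room temperature. NKH477 (200nM) was then added for 30 min. cAMP was read by HTRF.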

[17] = target: D(2) dopamine receptor (Homo sapiens) (UniProt P14416); test: Dopamine D2 receptor (DRD2) small molecule antagonists, cell-based qHTS assay (AID 1963595; active = well fitted inhibition curve with a large enough effect in the signal ratio in the repeat runs, with a control signal flat; the % refers to the signal ratio; also: potency is read from the fitted curve at half-maximal effect)
Outline: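 Cells were plated and grown for 24 h at 37 °C. Ro20-1724 (0.1 mM final) went in first, then compound for 10 min. NKH477 (200 nM) with quinpirole (12 nM) followed for 30 min at RT, then HTRF detection reagents for 1 h.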

[18] = cAMP Responsive Elements (CRE) small molecule agonists, cell-based qHTS assay (AID 1963590)
Outline: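 HEK 293T CRE-bla, 2,000 cells/well, 18 h preincubation 37 C/5% CO2; cpds (DMSO) pinned, 3 h; LiveBLAzer B/G FRET substrate, 2 h RT.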

[19] = cAMP Responsive Elements (CRE) small molecule antagonists, cell-based qHTS assay (AID 1963591; active = well fitted inhibition curve with a large enough effect in the signal ratio in the repeat runs, not every such curve was filed as active; the % refers to the signal ratio)
Outline: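 Beta-lactamase reporter read by FRET substrate (LiveBLAzer B/G) after 2 h at room temperature. CRE-bla HEK293T cells had received compound plus 0.25 uM (final) NKH477 for 3 h at 37 °C.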

[20] = target: 5-hydroxytryptamine receptor 2A (Homo sapiens) (UniProt P28223); test: 5-hydroxytryptamine receptor 2A (HTR2A) small molecule antagonists, cell-based qHTS assay (AID 1963586); also: nearly all actives have a fitted effect of over 45% in size
Outline: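 Antagonist-mode intracellular calcium assay: DOI (4 nM) added after 5 min compound pre-incubation at room temperature to dye-loaded HTR2A-CHO cells. Fluorescence followed for 3 min, sampled every second.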

Measured: Potency

Sequence of Beta-2 adrenergic receptor (Homo sapiens) (P07550 whole entry, looked up): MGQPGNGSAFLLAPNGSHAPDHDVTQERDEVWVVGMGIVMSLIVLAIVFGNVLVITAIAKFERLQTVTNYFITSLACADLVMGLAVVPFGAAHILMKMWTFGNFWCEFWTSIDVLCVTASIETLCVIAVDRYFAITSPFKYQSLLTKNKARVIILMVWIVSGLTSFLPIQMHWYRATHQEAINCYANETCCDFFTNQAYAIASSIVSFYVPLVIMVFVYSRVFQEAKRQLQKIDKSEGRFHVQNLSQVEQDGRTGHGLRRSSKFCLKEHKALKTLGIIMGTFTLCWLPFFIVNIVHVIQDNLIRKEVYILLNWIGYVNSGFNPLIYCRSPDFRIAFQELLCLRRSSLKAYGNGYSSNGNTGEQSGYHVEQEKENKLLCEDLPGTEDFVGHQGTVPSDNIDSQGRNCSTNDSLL
Sequence of D(2) dopamine receptor (Homo sapiens) (P14416 whole entry, looked up): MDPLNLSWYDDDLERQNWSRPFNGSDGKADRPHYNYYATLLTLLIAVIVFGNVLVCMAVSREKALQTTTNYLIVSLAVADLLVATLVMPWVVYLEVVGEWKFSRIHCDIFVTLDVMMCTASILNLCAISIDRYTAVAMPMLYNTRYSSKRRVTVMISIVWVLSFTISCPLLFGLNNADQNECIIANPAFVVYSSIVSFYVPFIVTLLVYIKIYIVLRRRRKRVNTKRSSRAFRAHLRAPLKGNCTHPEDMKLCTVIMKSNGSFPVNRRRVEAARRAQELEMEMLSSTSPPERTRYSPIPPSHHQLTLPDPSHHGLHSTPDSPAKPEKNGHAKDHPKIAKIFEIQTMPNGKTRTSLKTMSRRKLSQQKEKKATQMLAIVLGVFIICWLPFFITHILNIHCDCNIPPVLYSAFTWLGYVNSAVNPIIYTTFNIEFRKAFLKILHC
Sequence of Muscarinic acetylcholine receptor M1 (Homo sapiens) (P11229 whole entry, looked up): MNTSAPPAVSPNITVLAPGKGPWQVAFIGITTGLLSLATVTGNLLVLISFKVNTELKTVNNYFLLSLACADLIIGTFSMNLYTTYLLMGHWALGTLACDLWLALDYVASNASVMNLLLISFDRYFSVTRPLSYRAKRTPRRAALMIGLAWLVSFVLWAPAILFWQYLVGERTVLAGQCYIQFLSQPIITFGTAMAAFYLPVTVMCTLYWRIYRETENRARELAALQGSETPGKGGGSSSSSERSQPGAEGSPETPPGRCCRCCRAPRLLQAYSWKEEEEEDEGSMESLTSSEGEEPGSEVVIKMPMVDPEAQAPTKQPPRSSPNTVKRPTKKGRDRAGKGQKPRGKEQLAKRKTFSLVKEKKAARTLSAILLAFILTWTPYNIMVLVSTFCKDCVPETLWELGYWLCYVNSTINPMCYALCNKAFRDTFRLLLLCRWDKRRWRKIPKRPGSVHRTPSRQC
Sequence of Gonadotropin-releasing hormone receptor (Homo sapiens) (P30968 whole entry, looked up): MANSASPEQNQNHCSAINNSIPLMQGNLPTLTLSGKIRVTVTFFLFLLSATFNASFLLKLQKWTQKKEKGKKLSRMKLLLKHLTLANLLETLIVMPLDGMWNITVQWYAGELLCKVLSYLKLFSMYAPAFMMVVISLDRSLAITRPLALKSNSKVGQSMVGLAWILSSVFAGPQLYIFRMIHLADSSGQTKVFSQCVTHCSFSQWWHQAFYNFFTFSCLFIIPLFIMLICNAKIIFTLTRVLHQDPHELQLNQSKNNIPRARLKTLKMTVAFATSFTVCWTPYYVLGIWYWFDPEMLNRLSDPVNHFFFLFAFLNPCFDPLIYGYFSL
Sequence of KiSS-1 receptor (Homo sapiens) (Q969F8 whole entry, looked up): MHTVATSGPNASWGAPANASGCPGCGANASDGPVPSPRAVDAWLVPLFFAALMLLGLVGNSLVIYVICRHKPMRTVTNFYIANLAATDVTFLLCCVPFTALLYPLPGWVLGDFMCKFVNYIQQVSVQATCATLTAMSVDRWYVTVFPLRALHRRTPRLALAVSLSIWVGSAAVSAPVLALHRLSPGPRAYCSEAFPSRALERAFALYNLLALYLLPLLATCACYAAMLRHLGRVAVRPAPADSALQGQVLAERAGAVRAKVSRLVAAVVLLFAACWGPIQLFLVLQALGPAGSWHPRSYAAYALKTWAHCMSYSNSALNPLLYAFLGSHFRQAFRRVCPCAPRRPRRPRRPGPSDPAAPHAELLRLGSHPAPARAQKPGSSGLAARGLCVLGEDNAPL
Sequence of 5-hydroxytryptamine receptor 2A (Homo sapiens) (P28223 whole entry, looked up): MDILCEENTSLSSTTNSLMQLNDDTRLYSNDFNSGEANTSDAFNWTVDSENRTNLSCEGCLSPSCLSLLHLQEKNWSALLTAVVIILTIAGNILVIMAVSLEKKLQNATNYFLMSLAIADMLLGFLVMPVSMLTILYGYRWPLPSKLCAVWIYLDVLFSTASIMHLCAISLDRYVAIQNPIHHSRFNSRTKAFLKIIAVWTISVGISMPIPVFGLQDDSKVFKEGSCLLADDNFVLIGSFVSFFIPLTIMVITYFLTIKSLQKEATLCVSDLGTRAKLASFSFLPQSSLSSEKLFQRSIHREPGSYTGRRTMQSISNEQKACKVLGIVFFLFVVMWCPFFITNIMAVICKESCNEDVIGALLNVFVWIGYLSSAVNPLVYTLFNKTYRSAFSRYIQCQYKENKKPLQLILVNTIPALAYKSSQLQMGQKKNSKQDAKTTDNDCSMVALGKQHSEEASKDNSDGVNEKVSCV

CC#C[C@]1(O)CC[C@H]2[C@@H]3C[C@H](C)C4=CC(=O)CC[C@]4(C)[C@H]3CC[C@@]21C
not listed: [18] | [19] | [20]
inactive: all other assays above

ClCCCN1CCN(c2cccc(Cl)c2)CC1
not listed: [16] | [20]
inactive: all other assays above

CCCSC(=O)N(CCC)CCC
not listed: [20]
inactive: all other assays above

ClCc1cccc(Cl)c1
not listed: [12] | [16] | [20]
inactive: all other assays above

COc1ccc2c(C(=O)c3ccc(Cl)cc3)c(C)n(CC(=O)O)c2c1
not listed: [12] | [16] | [20]
inactive: all other assays above

O=NN(CCO)CCO
not listed: [14] | [17] | [20]
inactive: all other assays above

CC1(C)C(/C=C(\Cl)C(F)(F)F)C1C(=O)OC(C#N)c1cccc(Oc2ccccc2)c1 (stereo not drawn)
not listed: [20]
inactive: all other assays above

COc1cc(CC(C)N)cc2c1OCO2 (stereo not drawn)
active: [12] 1.44 µM | [13] 15.6 µM | [15] 32 µM
not listed: [20]
inactive: all other assays above

C=CCC1([C@H](C)CCC)C(=O)NC(=O)NC1=O
not listed: [12] | [13] | [14] | [16] | [20]
inactive: all other assays above

Nc1cc(Cl)ccc1Cl
not listed: [20]
inactive: all other assays above

CC#Cc1cc(C)nc(Nc2ccccc2)n1
active: [2] 48.5 µM
not listed: [12] | [15] | [16] | [17] | [19] | [20]
inactive: all other assays above

C=CC(=O)OCCN(C)C
not listed: [20]
inactive: all other assays above

COc1ccc(C(=O)N2CCCC2=O)cc1
not listed: [12] | [13] | [14] | [20]
inactive: all other assays above

CCN(CC)C(=O)Cl
not listed: [20]
inactive: all other assays above

O=C(N[C@H]1CN2CCC1CC2)c1cc2ccoc2cn1
not listed: [12] | [13] | [15] | [16] | [19] | [20]
inactive: all other assays above

O=C1OC(CCN2CCCCC2)OC1(c1ccccc1)c1ccccc1 (stereo not drawn)
active: [2] 29.8 µM | [13] 2.31 µM
not listed: [14] | [15] | [20]
inactive: all other assays above

CC(C)NCC(O)c1ccccc1Cl (stereo not drawn)
not listed: [12] | [13] | [14] | [18] | [20]
inactive: all other assays above

CC(C)(C)NCC(O)c1ccccc1Cl (stereo not drawn)
not listed: [13] | [16] | [17] | [18] | [20]
inactive: all other assays above

C=C(Cl)Cl
not listed: [12] | [13] | [14] | [15] | [17] | [20]
inactive: all other assays above

CCOC(=O)CBr
not listed: [10] | [15]
inactive: all other assays above

Nc1cc(Cl)ccc1O
active: [2] 52.7 µM
not listed: [11]
inactive: all other assays above

O=C(NC(=O)c1cc(F)c(F)cc1Cl)Nc1cc(F)ccc1N1CCC(C(=O)O)CC1
not listed: [11] | [14] | [18] | [19]
inactive: all other assays above

Oc1ccc(I)cc1
not listed: [10]
inactive: all other assays above

CO/C=C(/C(=O)OC)c1ccccc1COc1cccc(C(F)(F)F)n1
not listed: [11] | [19]
inactive: all other assays above

C[C@@H]1CC[C@@]2(OC1)O[C@H]1[C@@H](O)[C@H]3[C@@H]4CC[C@H]5C[C@@H](O[C@@H]6O[C@H](CO)[C@H](O[C@@H]7O[C@H](CO)[C@@H](O)[C@H](O[C@@H]8OC[C@@H](O)[C@H](O)[C@H]8O)[C@H]7O[C@@H]7O[C@H](CO)[C@@H](O)[C@H](O[C@@H]8O[C@H](CO)[C@@H](O)[C@H](O)[C@H]8O)[C@H]7O)[C@H](O)[C@H]6O)[C@H](O)C[C@]5(C)[C@H]4CC[C@]3(C)[C@H]1[C@@H]2C
active: [1] 8.17 µM | [3] 0.735 µM | [4] 23.2 µM | [5] 41.3 µM | [8] 13.7 µM | [9] 13.7 µM | [10] 13.7 µM | [15] 64.9 µM | [16] 51.5 µM | [17] 2.3 µM
inactive: [2] | [6] | [7] | [19]

Nc1n[nH]c(N)n1
active: [2] 27.8 µM
not listed: [10] | [18] | [19]
inactive: all other assays above

[F][Sn]([c]1ccccc1)([c]1ccccc1)[c]1ccccc1
active: [1] 0.864 µM | [2] 0.545 µM | [3] 34.7 µM | [8] 2.29 µM | [9] 11.5 µM | [10] 2.89 µM | [12] 30.9 µM
inactive: [4] | [5] | [6] | [7] | [20] | [15] | [16]

Nc1c(Cl)c(F)nc(OCC(=O)O)c1Cl
not listed: [10] | [14] | [15] | [18] | [19]
inactive: all other assays above

C[As+](C)(C)CC(=O)[O-]
not listed: [11] | [12]
inactive: all other assays above
